# From PubChem
# ABCB6 inh 2 = blocks the human ABCB6 transporter; 360,000 tested, 0.19% active; fluorescence ratio to DMSO, % at 10 µM; AID 602162; K562-ABCB6 porphyrin accumulation, flow cytometry, 1 h; hits give low values; Q9NP58;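 active = fluorescence ratio to DMSO below 75%, the collection mean minus 3 SD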;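 note: signal is porphyrin accumulated inside mitochondria; 100% equals median channel fluorescence of DMSO control wells; lower ratio means ABCB6 inhibition with less porphyrin fluorescence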
# MEKK2 WT-MEK5 = raises or lowers MEK5 binding to wildtype human MEKK2 PB1 domain | Q9Y2U5 | bead flow cytometry, Alexa488-MEK5 binding to MEKK2 WT; actives lie on both sides | binding response (% of control), % at 10 µM | 290,000 tested, 1.1% active; in the data active = binding response below about 67% or above about 130%
# MEKK3 PB1 HTS = modulators (inhibitors or enhancers) of MEK5 binding to human MEKK3 PB1 domain; bead-based flow cytometry, Alexa488-MEK5 binding to MEKK3; actives lie on both sides; 0 = blocked by unlabeled MEK5, 100 = vehicle; binding response (% of control), % at 10 µM; 290,000 tested, 1.4% active; Q99759;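 active = binding response more than 3 SD above or below the average of its plate-row segment, actives on both sides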;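 note: Alexa488 bead fluorescence after subtracting the streptavidin-only scavenger bead signal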
# Target sequence (Q99759 whole entry, looked up, the tested form may be a part): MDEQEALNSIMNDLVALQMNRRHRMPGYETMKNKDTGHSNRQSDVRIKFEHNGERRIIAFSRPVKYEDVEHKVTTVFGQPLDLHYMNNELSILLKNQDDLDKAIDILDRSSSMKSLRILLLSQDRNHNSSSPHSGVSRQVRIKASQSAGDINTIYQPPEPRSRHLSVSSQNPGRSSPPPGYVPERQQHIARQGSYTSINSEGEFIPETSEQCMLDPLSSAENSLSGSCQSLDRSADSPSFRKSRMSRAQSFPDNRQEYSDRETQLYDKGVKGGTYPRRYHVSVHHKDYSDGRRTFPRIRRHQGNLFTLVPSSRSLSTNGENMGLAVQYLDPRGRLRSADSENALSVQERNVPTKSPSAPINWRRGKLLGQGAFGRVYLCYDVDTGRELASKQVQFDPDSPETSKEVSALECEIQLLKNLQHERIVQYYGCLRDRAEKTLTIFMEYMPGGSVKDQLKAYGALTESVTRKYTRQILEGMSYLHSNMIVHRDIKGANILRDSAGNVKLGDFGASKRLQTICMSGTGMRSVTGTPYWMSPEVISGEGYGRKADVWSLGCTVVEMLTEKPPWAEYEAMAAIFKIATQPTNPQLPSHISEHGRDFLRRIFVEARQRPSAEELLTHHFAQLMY
# CRFR2-BP antag = antagonists of CRF-binding protein/CRF-R2 receptor complex; inhibition, % at 11.8 µM; 350,000 tested, 0.59% active; HEK293 CRF-R2/CRF-BP, CRF-induced calcium fluorescence; AID 588475;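 active = inhibition of the ligand-induced calcium signal above about 50% at the single tested concentration, limit read from the data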
# CRFBP-R2 agonist = CRF-BP/CRF-R2 complex agonism; HEK293 CRF-R2/CRF-BP, calcium dye fluorescence (FLIPR); percent of saturating CRF peptide response; activation, % at 13.2 µM; 350,000 tested, 0.46% active; AID 588473;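 active = activation of at least 50%, plus an integration ratio under a set limit after plate pattern correction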;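 note: plate controls were neutral control wells without compound for no effect and CRF at EC100 for full effect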
# MEKK2mut PB1 HTS = signal of MEK5 binding to mutant human MEKK2 PB1 domain; bead flow cytometry, Alexa488-MEK5 binding to MEKK2 mutant; percent response, % at 10 µM; 290,000 tested, 0.35% active; in the data active = percent response above about 24%, passing the limit was not always enough
# Starred values were filed as active, the others as inactive; · = no result shown; [ ] = dose if it differs, or a comment. Shown are actives, neighbours in structure and some others; about 2.9% of the full set was active somewhere.
SMILES,ABCB6 inh 2,MEKK2 WT-MEK5,MEKK3 PB1 HTS,CRFR2-BP antag,CRFBP-R2 agonist,MEKK2mut PB1 HTS
COc1cc(C(=O)NCc2ccccc2Cl)ccc1OCC(=O)N1CCOCC1,98.0,·,·,62.0*,0.6,·
COc1cc(O)c(C(CCN2CCCCC2)c2cc(OC)c(OC)c(OC)c2)c(OC)c1 (stereo not drawn),98.0,90.0,94.0,-4.6,-1.2,3.0
COc1ccc(-c2c[n+](CC(=O)c3ccccc3)c3n2CCCCC3)cc1,96.0,113.0,94.0,-3.8,0.3,2.0
O=C(O)CCCCCN1C(=O)/C(=C\c2ccc(-c3ccc(Cl)cc3)o2)SC1=S,143.0,78.0,89.0,-82.5,114.2*,-20.0
CC(Oc1cccc(Cl)c1)C(=O)NNC(=O)c1cccnc1 (stereo not drawn),101.0,·,·,67.7*,3.8,·
O=c1nc(N/N=C/c2ccccn2)cn[nH]1,101.0,4.0*[inhibitor],3.0*[inhibitor],-13.2,5.1,-18.0
CCOc1ccc(NC(=O)CSc2nc3ccccc3nc2N2CC(C)OC(C)C2)cc1 (stereo not drawn),96.0,93.0,102.0,29.5,-1.1,-6.0
O=C1CSC(=S)N1Cc1cccnc1,106.0,-3.0*,88.0,15.6,-0.2,5.0
O=C(CCN1CCOCC1)NNC(=O)Nc1cccc([N+](=O)[O-])c1,99.0,97.0,98.0,13.3,-0.4,-2.0
CC(NC(=O)COC(=O)C12CC3CC(CC(Br)(C3)C1)C2)c1ccccc1 (stereo not drawn),94.0,·,·,61.8*,6.3,·
CC(C)(C)C(=O)c1c(N)[nH]c(C(=O)c2ccccc2)c1-c1ccc(Br)cc1,123.0,·,·,·,·,·
O=C(Nc1ccc(NC(=O)c2ccccc2Cl)cc1)c1cccnc1,89.0,53.0*[inhibitor],39.0*[inhibitor],-0.1,-0.2,-28.0
Cc1ccccc1SCC(=O)NCCCn1ccnc1,104.0,108.0,104.0,15.9,-1.1,-4.0
Cc1ccc(NC(=O)c2snc3c(=O)[nH]cnc23)cc1C,·,101.0,101.0,·,·,3.0
COc1ccc(C(=O)N2CCOC2CNC(=O)C(=O)NCc2ccccc2)cc1 (stereo not drawn),98.0,·,·,3.1,-2.4,·
O=S1(=O)CCC(NC(=S)Nc2ccc(Cl)cc2)C1 (stereo not drawn),73.0*,106.0,120.0,12.9,-1.8,0.0
O=C(N/N=C/c1c(O)ccc2ccccc12)c1ccc(Br)o1,105.0,100.0,100.0,-50.3,101.2*,1.0
CCN(C(=O)COC(=O)c1ccc([N+](=O)[O-])o1)C1CCCCC1,101.0,·,·,3.1,0.9,·
Cc1ccc(N(C(=O)c2csnn2)C(C(=O)NC2CCCCC2)c2ccncc2)c(C)c1 (stereo not drawn),98.0,104.0,102.0,-4.3,2.0,2.0
CCc1ccc[n+](-c2[nH]c(=O)sc2/C=N/NC([S-])=Nc2ccccc2)c1,100.0,114.0,101.0,-48.0,84.8*,18.0
Cc1nn(C)c(C(=O)NC(=S)Nc2ccccc2Br)c1Cl,96.0,101.0,100.0,-73.4,93.0*,3.0
CCOC(=O)c1c(NC(=S)Nc2ccccc2)sc(C)c1C,100.0,93.0,82.0,-12.3,0.9,4.0
COc1ccc(N2CCN(CCCNC(=O)C(=O)c3c(C)[nH]c4ccccc34)CC2)cc1,93.0,122.0,98.0,62.1*,0.2,5.0
CCOC(=O)CSc1nnc(-c2c[nH]c3ccccc23)n1CC,88.0,118.0,117.0,5.2,-1.8,18.0
NC(=O)[C@@H]1CCCCNc2c(F)cc([N+](=O)[O-])cc2C(=O)N[C@@H](CCCN=C(N)N)C(=O)NCC(=O)N1,96.0,108.0,104.0,-1.1,1.0,7.0
SMILES,ABCB6 inh 2,MEKK2 WT-MEK5,MEKK3 PB1 HTS,CRFR2-BP antag,CRFBP-R2 agonist,MEKK2mut PB1 HTS
CC(C)n1cc(C(=O)c2ccccc2O)cc(C#N)c1=O,93.0,101.0,100.0,-5.3,-1.4,-2.0
Cc1[nH]c2ccccc2c1/C=N/NC(=O)c1cccc([N+](=O)[O-])c1,92.0,65.0,61.0,1.6,-2.2,-13.0
COc1ccc(NC(=O)CCCC2CCCCC2)cc1S(=O)(=O)N1CCCCC1,98.0,100.0,103.0,64.4*,-1.9,1.0
O=C(NCC(=O)N(CC1CCCO1)C(C(=O)NC1CCCCC1)c1ccccc1)c1cccs1 (stereo not drawn),94.0,99.0,98.0,-7.2,-0.3,-1.0
O=C(/C(=C\c1ccccc1)c1nc2ccccc2[nH]1)c1ccc(Cl)cc1,100.0,5.0*,93.0,-3.5,1.2,5.0
COc1cc2c(cc1OC)C(c1cc(OC)c(OC)c(OC)c1)C1(O)C(=O)OCC1(O)C2 (stereo not drawn),95.0,·,·,-1.3,2.2,·
CC1CN(CCOc2ccc(Cl)cc2Cl)CC(C)O1 (stereo not drawn),98.0,104.0,104.0,5.9,-1.7,2.0
CCOC(=O)C1=NN(c2ccccc2)C2=NC(C)=C(C(=O)OC)C(c3cccs3)N12 (stereo not drawn),103.0,101.0,105.0,75.4*,1.6,2.0
CCOc1ccc(C(=O)Nc2cnn(Cc3ccc(Cl)c(Cl)c3)c2)cc1,104.0,103.0,102.0,72.9*,5.4,6.0
CC(C)c1cc(-c2cc(C(=O)NCc3ccccc3)on2)nc(NCC2CC2)n1,97.0,91.0,93.0,-39.8,96.0*,5.0
CCOC(=O)c1ccc(NC(=O)CSc2nc(=O)n(CCN3CCOCC3)c3c2CCC3)cc1,96.0,·,·,26.1,-5.0,·
Cc1nn(-c2ccccc2)c(C)c1NC(=O)COC(=O)c1ccccc1OC(F)F,91.0,108.0,104.0,57.5*,1.4,7.0
CCN(CC(=O)Nc1ccc(NC(C)=O)cc1)C(=O)c1ccc(C(=O)c2ccccc2)cc1,100.0,·,·,-8.9,1.0,·
C1=C(c2ccc(-c3ccccc3)cc2)Nc2ncnn2C1c1ccco1 (stereo not drawn),96.0,102.0,108.0,-177.1,208.3*,15.0
Cc1ccc(-c2csc3nc4c5ccccc5c(NCCCN(C)C)nn4c(=O)c23)cc1,111.0,195.0*,107.0,-42.4,4.1,65.0*
Cc1cccc(OCCCC(=O)NC(C)c2ccccc2)c1 (stereo not drawn),100.0,100.0,104.0,7.7,-1.9,1.0
O=C1NC(=O)C2(CCC(C3CCCCC3)CC2)N1 (stereo not drawn),99.0,·,·,-18.1,-2.9,·
O=C(/C=C/c1ccco1)NCC1COc2ccccc2O1 (stereo not drawn),96.0,99.0,97.0,17.2,-1.2,-7.0
C=CCn1c(SCC(=O)Nc2nccs2)nnc1-c1cc2cccc(OC)c2o1,72.0*,86.0,82.0,0.7,-0.8,-10.0
COc1ccc(C(c2nnnn2Cc2ccccc2)N2CCN(c3nc4ccccc4s3)CC2)cc1 (stereo not drawn),97.0,101.0,103.0,-11.5,-0.1,0.0
Cc1cc(NCCCn2ccnc2)n2nc(-c3ccc(Cl)cc3)cc2n1,104.0,111.0,102.0,-3.6,-0.7,-4.0
O=C(N/N=C/c1ccc(O)c2ncccc12)c1cccc(Br)c1,99.0,103.0,108.0,-192.8,123.9*,-4.0
COc1ccc(C)cc1NC(=O)n1ncc2cc(Cl)ccc21,107.0,91.0,95.0,21.7,-3.1,-5.0
COc1ccc(NC(=O)CN2CCCC2c2cccs2)cc1S(=O)(=O)N1CCCCC1 (stereo not drawn),92.0,·,·,64.0*,-0.8,·
